Test results: PubChem BioAssay (EPA / NIEHS)
Values joined by “and” are separate entries in the source; they are usually repeats but may differ in a detail not shown here. Identical values can stand only once. Results filed as inconclusive are left out. Where a structure was tested more than once in an assay, its records may differ in their call. Active and inactive are the calls of the source. The calls were made as follows: active = hit-call score of the fitted dose curve at least 0.9, where 1 is the maximum; inconclusive = response in the unintended direction; inactive = score below 0.9.

Assay: TOX21_p53_BLA_p5_viability: Viability Assessment in the Tox21 HCT-116 p53 Agonism Beta-lactamase Assay, Phase 5 (AID 2283600)
From the text: TOX21_p53_BLA_p5 is a cell-based, single-readout assay that uses HCT116, a human intestinal cell line, […] in a 1536-well plate.TOX21_p53_BLA_p5_viability is an assay readout measuring cellular ATP content and detected with CellTiter-Glo Luciferase-coupled ATP quantitation.TOX21_p53_BLA_p5_viability used a type of viability reporter where loss-of-signal activity can be used to understand changes in the cell viability. Furthermore, this assay endpoint can be referred to as a secondary readout, because this assay has produced multiple assay endpoints where this one serves a viability function. To generalize the intended target to other relatable targets, this assay endpoint is annotated to the cell cycle intended target family, where the subfamily is cytotoxicity.
Thawing Method: Place 14 mL of pre-warmed thaw medium into a 15 mL of conical tub. Remove the vial of cells to be thawed from liquid nitrogen and thaw rapidly by placing at 37C in a water bath with gentle agitation for 1-2 minutes. Decontaminate the vial by wiping with 70% ethanol before opening in a biological safety cabinet. Transfer the vial contents drop-wise into 14 mL of thaw medium in a sterile 15-mL conical tub. Centrifuge cells at 900 rpm for 4 minutes and resuspend in thaw medium. Transfer contents to the T75 tissue culture flask containing Thaw Medium and place flask in a humidified 37C/5% CO2 incubator. Switch to growth medium at first passage.Propagation Method: Aspirate medium, rinse once in DPBS, add 0.25% Trypsin/EDTA and swirl to coat the cell evenly. Add an equal volume of Growth Medium to inactivate Trypsin after 2-3 minutes incubation at 37C. Centrifuge cells at 900 rpm for 4 minutes and resuspend in growth medium. Cell should be passage or fed at least twice a week.Assay Protocol: Harvest cells from culture in growth medium and resuspend in assay medium. 2.2 Dispense 4000 cells/5 uL/well into 1536-well black/clear bottom plates using a Multidrop dispenser. After the cells were incubated at 37C for 5 hours, 23 nL of compounds dissolved in DMSO were transferred to the assay plate by a PinTool resulting in a 217-fold dilution. Incubate the plates for 16 hours at 37C, 5% CO2. Add 1 uL of 6X LiveBLAzer FRET B/G (CCF4-AM) Substrate Mixture to each well using a BioRAPTR dispenser and incubate the plates at room temperature for 2 hours. Measure fluorescence intensity at 460 and 530 nm emission and 405 nm excitation by an Envision detector. Data is expressed as the ratio of 460nm/530nm emissions. Add 4 uL of Cell-titer Glo to each well using BioRAPTR and incubate the plates at room temperature for […]. For cell viability readout that measures cytotoxicity, 4 ul/well of CellTiter-Glo reagent was added into the assay plates using a Flying Reagent Dispenser. After 30 min incubation at room temperature, the luminescence intensity in the plates was measured using a ViewLux plate reader.

| SMILES | outcome | AC50 |
| --- | --- | --- |
| Clc1cc(Cl)c(Cl)cc1Cl | inactive | – |
| O=C(N[C@@H](Cc1ccccc1)[C@@H](O)C(=O)N1C[C@@H](O)[C@@H](O)C1)c1cc2cc(Cl)ccc2[nH]1 | inactive | – |
| CN1CCCC1=O | inactive | – |
| O=c1[nH]cc(F)c(=O)[nH]1 | inactive | 1.68 µM (active) |
| CC(C)(C)c1cc(O)c(C(C)(C)C)cc1O | inactive | – |
| Cc1nc(-c2ccc3c(c2)CCN(CCC2CCC(NC(=O)/C=C/c4ccc(F)cc4)CC2)CC3)no1 (stereo not given) | inactive | – |
| Cc1cccc([N+](=O)[O-])c1C | inactive | – |
| Cc1ccc(N(C)C)cc1 | inactive | – |
| COc1ccc2c(c1)c(CC(=O)O)c(C)n2C(=O)c1ccc(Cl)cc1 | inactive | – |
| Nc1ccc(S(=O)(=O)c2ccc(N)cc2)cc1 | inactive | – |
| Cc1cccc(C)c1O | inactive | – |
| CCCCCCCCCCCCCO | inactive | – |
| O=C(OCCCCCOC(=O)c1ccccc1)c1ccccc1 | inactive | – |
| c1cc(-c2ccncc2)ccn1 | inactive | – |
| COc1cc(/C=C/C(=O)CC(=O)/C=C/c2ccc(O)c(OC)c2)ccc1O | – | 80.7 µM (active) and 22.5 µM (active) |
| Nc1nc(N)c2nc(CNc3ccc(C(=O)N[C@@H](CCC(=O)O)C(=O)O)cc3)cnc2n1 | – | 0.0649 µM (active) |
| CCc1c(C(=O)NN2CCCCC2)nn(-c2ccc(Cl)cc2Cl)c1-c1ccc(Br)cc1 | inactive | – |
| CCOC(=O)C(C)(C)Oc1ccc(Cl)cc1 | inactive | – |
| CC1(C)CC(N=C=O)CC(C)(CN=C=O)C1 (stereo not given) | inactive | – |
| Cc1ccc2ncccc2c1 | inactive | – |

| SMILES | outcome | AC50 |
| --- | --- | --- |
| COC(=O)c1ccc(O)cc1 | inactive | – |
| Cc1ccccc1Cl | inactive | – |
| CCNc1cccc(C)c1 | inactive | – |
| CCCCCCCCCCCC(=O)OC | inactive | – |
| Cc1cc(=O)[nH]c(=S)[nH]1 | inactive | – |
| CNC(=O)[C@H]1O[C@@H](n2cnc3c(NCc4cc(Cl)ccc4OCc4cc(C)no4)ncnc32)[C@H](O)[C@@H]1N | inactive | – |
| COCCOCCOC | inactive | – |
| Oc1ccc2ccccc2c1N=Nc1ccccc1 | inactive | – |
| CCCCCCOCCO | inactive | – |
| CC(C)c1ccc(C(=O)N=C(N)N)cc1S(C)(=O)=O | inactive | – |
| CCCc1cc(=O)[nH]c(=S)[nH]1 | inactive | – |
| CCCCCCCC=O | inactive | – |
| CN[C@H]1CC[C@@H](c2ccc(Cl)c(Cl)c2)c2ccc(S(N)(=O)=O)cc21 | – | 85.5 µM (active) |
| OC[C@@H](O)[C@@H](O)[C@H](O)[C@H](O)CO | inactive | – |
| COc1cc(C=O)ccc1O | inactive | – |
| C[C@]12C=CC(=O)C=C1CC[C@@H]1[C@@H]2C(=O)C[C@@]2(C)[C@H]1CC[C@]2(O)C(=O)CO | inactive | – |
| Cc1oc(-c2ccccc2)nc1CCOc1cccc2c1ccn2CCC(=O)O | inactive | – |
| O=c1c(O)c(-c2ccc(O)c(O)c2)oc2cc(O)cc(O)c12 | inactive | – |
| Cc1ccc(C(C)C)c(O)c1 | inactive | – |
